Where a name gives a salt, the structure may show the parent alone.
What was measured:
Conditions in all cases: compound concentration in added solution (µM; 5 µl added to 20 µl cells): 10; 18 h
[1] = tested on: A431; assay: LBPA endosome anti-LBPA integrated intensity (sum per cell), Z-score; higher = more LBPA staining
In short: (§1)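 Per-cell integrated LBPA or filipin intensity, whole-cell or within LBPA endosomes, is expressed as Z-scores normalised in AcuityXpress. HeLa MZ or A431 cells, 3,500 per well in 20 µl, sat on 5 µl of 10 µM compound solution in duplicate 384-well imaging plates for 18 h. They were then fixed in 4% PFA, stained, imaged in four 20× fields per well and segmented using MetaXpress.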

[2] = tested on: HeLa MZ; assay: as above
In short: as §1

[3] = tested on: A431; assay: whole-cell filipin (free cholesterol) integrated intensity, Z-score; higher = more cholesterol staining
In short: as §1

[4] = tested on: HeLa MZ; assay: as above
In short: as §1

[5] = tested on: A431; assay: filipin (cholesterol) integrated intensity within LBPA endosomes, Z-score; higher = more cholesterol in LBPA endosomes
In short: as §1

[6] = tested on: HeLa MZ; assay: as above
In short: as §1

SMILES	LBPA endosome anti-LBPA integrated intensity (z-score) [1]	LBPA endosome anti-LBPA integrated intensity (z-score) [2]	whole-cell filipin (z-score) [3]	whole-cell filipin (z-score) [4]	filipin (z-score) [5]	filipin (z-score) [6]
CCCNCC(O)COc1ccccc1C(=O)CCc1ccccc1 (stereo not given) [Propafenone hydrochloride]	3.53	1.93	2.04	1.83	2.65	2.28
Cc1cc(-n2c(=O)[nH]c(=O)n(C)c2=O)ccc1Oc1ccc(SC(F)(F)F)cc1 [Toltrazuril]	-0.328	0.612	-0.109	0.0439	-0.337	-0.457
CC(=O)OCC(CCn1cnc2cnc(N)nc21)COC(C)=O [Famciclovir]	-0.437	-0.227	-0.465	-0.311	-0.431	-0.386
CN(C)[C@@H]1C(O)=C(C(N)=O)C(=O)[C@@]2(O)C(O)=C3C(=O)c4c(O)ccc(Cl)c4[C@@H](O)[C@H]3C[C@@H]12 [Demeclocycline hydrochloride]	-0.567	-1.25	-0.566	-1.1	-0.465	-0.672
CC(COc1ccccc1)N(CCCl)Cc1ccccc1 (stereo not given) [Phenoxybenzamine hydrochloride]	-0.295	-0.519	-0.105	0.141	-0.396	-0.505
N=C(N)N1CCc2ccccc2C1 [Debrisoquin sulfate]	-0.566	-0.193	-0.719	-0.695	-0.556	-0.606
COC(=O)[C@H]1[C@H]2C[C@@H]3c4[nH]c5cc(OC)ccc5c4CCN3C[C@H]2C[C@@H](OC(=O)c2cc(OC)c(OC)c(OC)c2)[C@@H]1OC [Reserpine]	3.11	2.24	2.19	1.75	2.34	1.96
NCC[C@H](O)C(=O)N[C@@H]1C[C@H](N)[C@@H](O[C@H]2O[C@H](CN)[C@@H](O)[C@H](O)[C@H]2O)[C@H](O)[C@H]1O[C@H]1O[C@H](CO)[C@@H](O)[C@H](N)[C@H]1O [Amikacin hydrate]	-0.71	-0.821	-1.06	-0.44	-0.672	-0.666
CCOC(=O)N1CCC(=C2c3ccc(Cl)cc3CCc3cccnc32)CC1 [Loratadine]	0.316	0.865	0.633	0.548	0.439	0.942
CCCNC(C)C(=O)Nc1c(C)csc1C(=O)OC (stereo not given) [Articaine hydrochloride]	-0.511	-1.09	-0.0579	-0.354	-0.492	-0.461
CN(C)CCCO[C@@H]1[C@H]2OC(C)(C)O[C@H]2O[C@@H]1[C@H](O)CO [Amiprilose hydrochloride]	-0.365	-0.384	-0.0258	-0.369	-0.415	-0.492
N=C(N)NCCN1CCCCCCC1 [Guanethidine sulfate]	-0.647	-1.05	-0.871	-0.0594	-0.596	-0.454
CC(=O)O[C@H]1C[C@@H]2CC[C@@H]3[C@H](CC[C@@]4(C)[C@H]3C[C@H]([N+]3(C)CCCCC3)[C@@H]4OC(C)=O)[C@@]2(C)C[C@@H]1N1CCCCC1 [Vecuronium bromide]	-0.413	0.00655	0.0669	-0.181	-0.445	-0.215
CCOC(=O)[C@@](C)(N)Cc1ccc(O)c(O)c1 [Methyldopate hydrochloride]	-0.346	-0.632	-0.323	-0.577	-0.327	-0.42
CC(Cc1cccc(C(F)(F)F)c1)NCCOC(=O)c1ccccc1 (stereo not given) [Benfluorex hydrochloride]	-0.077	-0.59	-0.118	0.0685	-0.352	-0.573
O=C(O)CN(CCN(CC(=O)O)CC(=O)O)CCN(CC(=O)O)CC(=O)O [Pentetic acid]	-0.425	-1.12	-0.45	-0.669	-0.443	-0.521
COc1ccccc1N1CCN(CCCNc2cc(=O)n(C)c(=O)n2C)CC1 [Urapidil hydrochloride]	-0.297	0.724	-0.315	0.116	-0.29	-0.0207
COc1ccc(C(=O)NCc2cccnc2)cc1C(=O)NCc1cccnc1 [Picotamide monohydrate]	-0.303	-0.286	-0.472	-0.0549	-0.457	-0.612
Cc1cccc(CN2CCN(C(c3ccccc3)c3ccc(Cl)cc3)CC2)c1 (stereo not given) [Meclozine dihydrochloride]	-0.277	-0.335	-0.336	-0.815	-0.233	-0.413
N=C(N)NCc1cccc(I)c1 [Iobenguane sulfate]	-0.605	-1.1	-0.881	-0.23	-0.54	-0.449
Cc1ncc([N+](=O)[O-])n1CCO [Metronidazole]	-0.639	-1.28	-1.11	-0.583	-0.459	-0.544
CCCC(=O)Nc1ccc(OCC(O)CNC(C)C)c(C(C)=O)c1 (stereo not given) [Acebutolol hydrochloride]	-0.335	-0.6	-0.712	-0.665	-0.476	-0.408
CC(C)(C)NC[C@H](O)COc1nsnc1N1CCOCC1 [Timolol maleate salt]	-0.399	-0.336	-0.605	-0.359	-0.435	-0.395
CC(C)N1CCN(c2ccc(OCC3COC(Cn4cncn4)(c4ccc(Cl)cc4Cl)O3)cc2)CC1 (stereo not given) [Terconazole]	3.33	2.49	1.58	1.5	3.31	4.7
CN(C)CCOc1ccc(/C(=C(/CCCl)c2ccccc2)c2ccccc2)cc1 [Toremifene]	2.64	0.267	2.3	1.93	2.35	3.94
